Source: the supplement of paper PMC10849652
About 7,900 targets were measured; listed, in parts, are those with a hit and a random draw of the rest. About 0.6% of all pairs of compound and target were hits. A number with no mark means an inactive call.

Key:
Test in all cases: log2 fold change, soluble protein after heating vs DMSO (PISA); higher = thermal stabilisation; K562 cells, 10 uM, 30 min; active = over 0.2 and 3.5 SD of the protein, either way, in both replicates (recomputed)
saracatinib = compound: CN1CCN(CCOc2cc(OC3CCOCC3)c3c(Nc4c(Cl)ccc5c4OCO5)ncnc3c2)CC1 [saracatinib]
Summary of the method: (§1)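 Values are thermal stability changes relative to control samples and are taken from duplicates. They are stated as log2 fold changes. Before quantification by TMTpro 16plex LC-MS/MS with equalised channel sums, K562 cells at 2×10^6 cells/mL were treated with 10 μM compound for 30 min, heated in aliquots for 3 min across 48°C-58°C, pooled, extracted in PBS with 0.5% NP-40 at 4°C, and centrifuged at 21,000xg for 90 min to give the soluble supernatant.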

sotrastaurin = compound: CN1CCN(c2nc(C3=C(c4c[nH]c5ccccc45)C(=O)NC3=O)c3ccccc3n2)CC1 [sotrastaurin]
Summary of the method: as §1

alvocidib = compound: CN1CC[C@H](c2c(O)cc(O)c3c(=O)cc(-c4ccccc4Cl)oc23)[C@H](O)C1 [alvocidib]
Summary of the method: as §1

Tubastatin A = compound: CN1CCc2c(c3ccccc3n2Cc2ccc(C(=O)NO)cc2)C1 [Tubastatin A]
Summary of the method: as §1

[1] = compound: CNC(=O)C1=CC=CC=C1NC2=NC(=NC=C2Cl)NC3=C(C=C(C=C3)N4CCOCC4)OC
Summary of the method: as §1

defactinib = compound: CNC(=O)c1ccc(Nc2ncc(C(F)(F)F)c(NCc3nccnc3N(C)S(C)(=O)=O)n2)cc1 [defactinib]
Summary of the method: as §1

rucaparib = compound: CNCc1ccc(-c2[nH]c3cc(F)cc4c3c2CCNC4=O)cc1 [rucaparib]
Summary of the method: as §1

[2] = compound: CNc1nc(-c2ccc3c(N)n[nH]c3c2)cc(N2C[C@@H](C(=O)NC3CCCCC3)CC[C@H]2C)n1
Summary of the method: as §1

encorafenib = compound: COC(=O)N[C@@H](C)CNc1nccc(-c2cn(C(C)C)nc2-c2cc(Cl)cc(NS(C)(=O)=O)c2F)n1 [encorafenib]
Summary of the method: as §1

[3] = compound: COC(=O)[C@H](CCSC)NC(=O)C1=C(C=C(C=C1)NC[C@H](CS)N)C2=CC=CC=C2
Summary of the method: as §1

[4] = compound: COC1=CC=C(C=C1)CN2C=CC3=C2C=C(C=C3)C(=O)NO
Summary of the method: as §1

filanesib = compound: CON(C)C(=O)N1N=C(c2cc(F)ccc2F)S[C@@]1(CCCN)c1ccccc1 [filanesib]
Summary of the method: as §1

zotarolimus = compound: CO[C@H]1C[C@@H]2CC[C@@H](C)[C@@](O)(O2)C(=O)C(=O)N2CCCC[C@H]2C(=O)O[C@H]([C@H](C)C[C@@H]2CC[C@H](n3cnnn3)[C@H](OC)C2)CC(=O)[C@H](C)/C=C(\C)[C@@H](O)[C@@H](OC)C(=O)[C@H](C)C[C@H](C)/C=C/C=C/C=C/1C [zotarolimus]
Summary of the method: as §1

idasanutlin = compound: COc1cc(C(=O)O)ccc1NC(=O)[C@@H]1N[C@@H](CC(C)(C)C)[C@](C#N)(c2ccc(Cl)cc2F)[C@H]1c1cccc(Cl)c1F [idasanutlin]
Summary of the method: as §1

alisertib = compound: COc1cc(Nc2ncc3c(n2)-c2ccc(Cl)cc2C(c2c(F)cccc2OC)=NC3)ccc1C(=O)O [alisertib]
Summary of the method: as §1

[5] = compound: COc1cc2nc(-c3cc(F)ccc3O)nc(N[C@@H]3CNC[C@H]3C(C)(C)O)c2cc1OC
Summary of the method: as §1

gefitinib = compound: COc1cc2ncnc(Nc3ccc(F)c(Cl)c3)c2cc1OCCCN1CCOCC1 [gefitinib]
Summary of the method: as §1

[6] = compound: COc1cccc2cc(-c3nc([C@H]4CC[C@H](C(=O)O)CC4)n4ncnc(N)c34)[nH]c12
Summary of the method: as §1

lapatinib = compound: CS(=O)(=O)CCNCc1ccc(-c2ccc3ncnc(Nc4ccc(OCc5cccc(F)c5)c(Cl)c4)c3c2)o1 [lapatinib]
Summary of the method: as §1

pictilisib = compound: CS(=O)(=O)N1CCN(Cc2cc3nc(-c4cccc5[nH]ncc45)nc(N4CCOCC4)c3s2)CC1 [pictilisib]
Summary of the method: as §1

Sequence of UniProt Q9UKV5 (Q9UKV5 whole entry, looked up): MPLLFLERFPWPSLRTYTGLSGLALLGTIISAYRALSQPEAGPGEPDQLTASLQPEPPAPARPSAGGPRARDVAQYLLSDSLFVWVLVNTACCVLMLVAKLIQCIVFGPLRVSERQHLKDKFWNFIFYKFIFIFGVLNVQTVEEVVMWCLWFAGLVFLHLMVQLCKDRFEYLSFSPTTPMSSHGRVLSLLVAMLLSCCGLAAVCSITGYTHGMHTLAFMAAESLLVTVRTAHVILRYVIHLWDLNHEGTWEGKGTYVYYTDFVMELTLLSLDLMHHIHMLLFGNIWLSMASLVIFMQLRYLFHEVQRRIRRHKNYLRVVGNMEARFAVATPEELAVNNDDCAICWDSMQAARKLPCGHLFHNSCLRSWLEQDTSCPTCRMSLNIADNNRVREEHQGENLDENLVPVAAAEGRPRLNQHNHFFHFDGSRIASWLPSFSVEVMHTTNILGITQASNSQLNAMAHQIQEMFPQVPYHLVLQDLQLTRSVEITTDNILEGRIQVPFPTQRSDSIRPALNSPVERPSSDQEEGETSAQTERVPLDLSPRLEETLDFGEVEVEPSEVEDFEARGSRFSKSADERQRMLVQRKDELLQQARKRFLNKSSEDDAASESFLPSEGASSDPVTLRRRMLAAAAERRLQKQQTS
Sequence of UniProt P63010 (P63010 whole entry, looked up): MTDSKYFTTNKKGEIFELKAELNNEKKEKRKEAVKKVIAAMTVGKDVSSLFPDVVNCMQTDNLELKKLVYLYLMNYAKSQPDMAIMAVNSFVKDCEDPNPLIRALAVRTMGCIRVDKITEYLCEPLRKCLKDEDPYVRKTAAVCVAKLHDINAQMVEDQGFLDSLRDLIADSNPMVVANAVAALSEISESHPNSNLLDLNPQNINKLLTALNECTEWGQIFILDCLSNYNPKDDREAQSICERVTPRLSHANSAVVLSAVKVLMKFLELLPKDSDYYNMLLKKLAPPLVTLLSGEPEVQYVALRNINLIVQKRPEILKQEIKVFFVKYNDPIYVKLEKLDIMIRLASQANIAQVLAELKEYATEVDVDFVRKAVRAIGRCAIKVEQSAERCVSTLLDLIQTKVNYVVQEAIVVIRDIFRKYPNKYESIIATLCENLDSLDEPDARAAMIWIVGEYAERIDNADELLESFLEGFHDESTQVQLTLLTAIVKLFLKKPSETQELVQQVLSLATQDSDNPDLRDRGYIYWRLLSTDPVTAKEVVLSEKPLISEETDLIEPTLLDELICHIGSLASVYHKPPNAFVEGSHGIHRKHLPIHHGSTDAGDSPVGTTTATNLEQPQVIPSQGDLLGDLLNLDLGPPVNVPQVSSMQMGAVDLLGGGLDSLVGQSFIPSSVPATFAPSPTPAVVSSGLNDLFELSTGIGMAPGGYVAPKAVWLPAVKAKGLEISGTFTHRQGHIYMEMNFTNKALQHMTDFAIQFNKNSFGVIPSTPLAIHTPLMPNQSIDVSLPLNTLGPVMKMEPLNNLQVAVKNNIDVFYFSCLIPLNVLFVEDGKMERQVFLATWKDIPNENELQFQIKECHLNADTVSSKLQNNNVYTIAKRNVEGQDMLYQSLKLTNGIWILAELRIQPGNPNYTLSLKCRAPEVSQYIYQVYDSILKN
Sequence of UniProt Q8WV93 (Q8WV93 whole entry, looked up): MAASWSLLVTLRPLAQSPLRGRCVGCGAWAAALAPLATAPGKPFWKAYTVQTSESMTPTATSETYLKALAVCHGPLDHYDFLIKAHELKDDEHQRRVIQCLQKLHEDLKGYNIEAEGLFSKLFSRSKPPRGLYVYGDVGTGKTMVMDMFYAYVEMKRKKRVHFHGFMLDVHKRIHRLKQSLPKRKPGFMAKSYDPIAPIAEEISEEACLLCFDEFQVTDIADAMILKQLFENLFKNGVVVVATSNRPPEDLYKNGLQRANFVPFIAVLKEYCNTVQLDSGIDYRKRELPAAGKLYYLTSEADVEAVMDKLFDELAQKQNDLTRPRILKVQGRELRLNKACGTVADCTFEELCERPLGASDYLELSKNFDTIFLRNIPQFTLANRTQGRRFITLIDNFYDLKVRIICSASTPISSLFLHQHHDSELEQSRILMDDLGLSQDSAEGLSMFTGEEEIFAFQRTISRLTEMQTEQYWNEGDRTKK
Sequence of UniProt O00763 (O00763 whole entry, looked up): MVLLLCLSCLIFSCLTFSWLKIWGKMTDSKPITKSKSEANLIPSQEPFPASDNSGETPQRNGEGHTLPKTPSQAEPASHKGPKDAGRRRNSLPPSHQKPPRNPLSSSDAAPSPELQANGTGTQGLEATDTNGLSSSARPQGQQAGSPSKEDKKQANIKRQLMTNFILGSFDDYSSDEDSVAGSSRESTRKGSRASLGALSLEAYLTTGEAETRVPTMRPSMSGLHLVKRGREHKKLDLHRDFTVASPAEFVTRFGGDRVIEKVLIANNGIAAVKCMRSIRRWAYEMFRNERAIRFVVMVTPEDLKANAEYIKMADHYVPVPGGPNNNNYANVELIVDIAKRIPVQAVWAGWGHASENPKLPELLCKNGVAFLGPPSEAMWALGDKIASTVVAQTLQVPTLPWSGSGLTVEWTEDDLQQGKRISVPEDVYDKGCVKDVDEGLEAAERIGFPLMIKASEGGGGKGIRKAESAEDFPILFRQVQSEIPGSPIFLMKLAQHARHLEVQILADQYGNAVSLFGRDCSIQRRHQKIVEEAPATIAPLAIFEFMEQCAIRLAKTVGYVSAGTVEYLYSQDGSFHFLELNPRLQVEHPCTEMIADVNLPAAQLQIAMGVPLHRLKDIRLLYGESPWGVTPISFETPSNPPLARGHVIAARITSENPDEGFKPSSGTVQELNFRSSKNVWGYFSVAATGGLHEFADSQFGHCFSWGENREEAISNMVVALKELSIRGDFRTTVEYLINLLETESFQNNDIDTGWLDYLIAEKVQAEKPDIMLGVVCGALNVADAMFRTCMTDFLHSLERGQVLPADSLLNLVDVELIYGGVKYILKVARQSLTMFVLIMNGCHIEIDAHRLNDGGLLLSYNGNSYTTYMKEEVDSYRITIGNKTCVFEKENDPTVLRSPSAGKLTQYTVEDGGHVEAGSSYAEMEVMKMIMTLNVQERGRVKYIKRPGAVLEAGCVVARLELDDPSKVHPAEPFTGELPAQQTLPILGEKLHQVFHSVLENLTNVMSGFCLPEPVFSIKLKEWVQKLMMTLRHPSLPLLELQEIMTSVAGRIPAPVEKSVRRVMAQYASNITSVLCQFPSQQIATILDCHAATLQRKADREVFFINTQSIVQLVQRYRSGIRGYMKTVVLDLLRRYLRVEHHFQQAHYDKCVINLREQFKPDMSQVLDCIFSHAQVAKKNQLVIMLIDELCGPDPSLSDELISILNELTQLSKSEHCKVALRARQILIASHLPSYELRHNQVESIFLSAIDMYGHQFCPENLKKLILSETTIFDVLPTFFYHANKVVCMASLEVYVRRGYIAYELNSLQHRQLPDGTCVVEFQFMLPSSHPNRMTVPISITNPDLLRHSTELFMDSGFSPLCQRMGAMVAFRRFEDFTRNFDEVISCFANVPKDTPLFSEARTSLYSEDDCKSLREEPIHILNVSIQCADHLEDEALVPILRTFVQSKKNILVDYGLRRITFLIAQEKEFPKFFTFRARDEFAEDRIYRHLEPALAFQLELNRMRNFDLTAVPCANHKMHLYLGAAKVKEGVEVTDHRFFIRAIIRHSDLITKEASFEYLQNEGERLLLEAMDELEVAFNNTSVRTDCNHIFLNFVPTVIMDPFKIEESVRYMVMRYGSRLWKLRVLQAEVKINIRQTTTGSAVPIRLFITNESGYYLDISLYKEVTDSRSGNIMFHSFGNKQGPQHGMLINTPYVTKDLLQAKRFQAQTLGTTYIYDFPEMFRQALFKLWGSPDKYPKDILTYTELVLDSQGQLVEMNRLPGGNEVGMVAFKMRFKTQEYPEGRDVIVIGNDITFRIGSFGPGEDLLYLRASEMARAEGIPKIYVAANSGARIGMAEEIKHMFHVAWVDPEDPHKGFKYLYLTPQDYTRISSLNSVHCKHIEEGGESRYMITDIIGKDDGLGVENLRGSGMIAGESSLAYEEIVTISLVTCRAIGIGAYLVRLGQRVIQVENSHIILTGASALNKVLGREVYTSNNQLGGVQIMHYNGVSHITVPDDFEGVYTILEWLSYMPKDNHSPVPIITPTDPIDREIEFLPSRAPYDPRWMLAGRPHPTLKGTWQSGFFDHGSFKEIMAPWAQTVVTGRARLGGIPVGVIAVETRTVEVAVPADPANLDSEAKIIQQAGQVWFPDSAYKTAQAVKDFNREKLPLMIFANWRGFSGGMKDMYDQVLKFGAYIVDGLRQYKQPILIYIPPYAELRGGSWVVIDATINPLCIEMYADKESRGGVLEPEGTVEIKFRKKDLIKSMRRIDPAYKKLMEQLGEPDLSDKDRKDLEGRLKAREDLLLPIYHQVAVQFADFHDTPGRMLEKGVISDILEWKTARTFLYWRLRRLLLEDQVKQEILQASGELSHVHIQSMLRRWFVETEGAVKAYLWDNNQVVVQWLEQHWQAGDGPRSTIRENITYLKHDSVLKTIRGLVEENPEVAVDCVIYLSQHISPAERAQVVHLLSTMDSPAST
Sequence of UniProt Q02252 (Q02252 whole entry, looked up): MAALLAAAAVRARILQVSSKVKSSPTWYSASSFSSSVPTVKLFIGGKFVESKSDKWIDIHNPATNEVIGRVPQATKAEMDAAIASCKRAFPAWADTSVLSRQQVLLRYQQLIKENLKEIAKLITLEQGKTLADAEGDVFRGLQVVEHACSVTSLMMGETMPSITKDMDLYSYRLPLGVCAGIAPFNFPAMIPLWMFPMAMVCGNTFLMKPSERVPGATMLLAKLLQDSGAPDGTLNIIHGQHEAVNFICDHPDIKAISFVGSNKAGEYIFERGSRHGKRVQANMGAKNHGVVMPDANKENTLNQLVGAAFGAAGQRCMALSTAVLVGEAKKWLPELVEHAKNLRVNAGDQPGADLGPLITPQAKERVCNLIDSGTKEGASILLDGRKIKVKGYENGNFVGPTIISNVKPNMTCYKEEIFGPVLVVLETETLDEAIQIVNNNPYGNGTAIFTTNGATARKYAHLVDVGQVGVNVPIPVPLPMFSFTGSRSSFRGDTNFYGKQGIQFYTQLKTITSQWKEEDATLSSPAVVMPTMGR

Target | log2 fold change (saracatinib) | log2 fold change (sotrastaurin) | log2 fold change (alvocidib) | log2 fold change (Tubastatin A) | log2 fold change [1] | log2 fold change (defactinib) | log2 fold change (rucaparib) | log2 fold change [2] | log2 fold change (encorafenib) | log2 fold change [3] | log2 fold change [4] | log2 fold change (filanesib) | log2 fold change (zotarolimus) | log2 fold change (idasanutlin) | log2 fold change (alisertib) | log2 fold change [5] | log2 fold change (gefitinib) | log2 fold change [6] | log2 fold change (lapatinib) | log2 fold change (pictilisib)
ARAF (UniProt P10398) | 0.037 | -0.022 | 0.013 | -0.004 | -0.084 | -0.023 | 0.01 | 0.023 | 0.177 | -0.067 | 0 | -0.022 | 0.06 | 0.006 | 0.076 | -0.274 (active) | 0.076 | 0.06 | 0.076 | -0.175
ALDH6A1 (UniProt Q02252) | 0.031 | 0.144 | -0.098 | 0.03 | 0.021 | -0.021 | 0.021 | -0.045 | 0.024 | -0.008 | -0.128 | -0.025 | 0.024 | -0.032 | -0.09 | 0.029 | 0.04 | 0.066 | 0.02 | 0.063
AFG1L (UniProt Q8WV93) | -0.038 | -0.075 | -0.195 | -0.204 | -0.011 | -0.131 | -0.057 | 0.002 | 0.025 | 0.088 | -0.17 | -0.239 | 0.018 | 0.016 | -0.065 | -0.18 | -0.012 | 0.107 | 0.041 | 
ATAD3B (UniProt Q5T9A4) | -0.047 | -0.101 | 0.091 | -0.009 | -0.084 | 0.096 | 0.25 | 0 | 0.125 | 0.033 | -0.035 | 0.089 | -0.064 | 0.081 | 0.193 | -0.138 | -0.134 | -0.136 | -0.047 | -0.161
ACSL4 (UniProt O60488) | -0.128 | -0.086 | 0.033 | 0.071 | 0.05 | -0.041 | 0.069 | 0.043 | 0.094 | -0.024 | 0.09 | -0.071 | -0.058 | -0.113 | -0.006 | -0.105 | 0.075 | -0.053 | 0.052 | 0.052
AURKA (UniProt O14965) | -0.019 | -0.02 | -0.03 | 0.011 | 0.974 (active) | 0.722 (active) | 0.073 | 0.201 | 0.033 | 0.071 | 0.021 | 0.009 | -0.021 | -0.095 | 1.36 (active) | 0.048 | -0.03 | 0.01 | 0.025 | 0.055
ANAPC2 (UniProt Q9UJX6) | -0.003 | -0.084 | -0.02 | 0.009 | -0.011 | -0.049 | 0.027 | -0.063 | 0.124 | 0.006 | 0.026 | -0.042 | 0.012 | -0.047 | -0.074 | -0.038 | -0.034 | -0.004 | 0.059 | 0.015
AMFR (UniProt Q9UKV5) | -0.06 | -0.056 | -0.021 | -0.016 | 0.088 | -0.043 | 0.011 | -0.015 | 0.033 | 0.008 | -0.048 | -0.066 | -0.017 | 0.037 | -0.012 | -0.136 | 0.071 | 0.016 | 0.003 | -0.093
ARL6IP6 (UniProt Q8N6S5) | 0.192 | 0.005 | -0.082 | -0.014 | -0.099 | -0.053 | 0.009 | 0.004 | 0.015 | -0.035 | -0.113 | -0.014 | -0.03 | -0.088 | 0.004 | -0.042 | -0.021 | 0.036 | 0.004 | 0.005
ATP6V1F isoform 2 (UniProt Q16864) | -0.198 | 0.092 | -0.174 | 0.11 | 0.031 | 0.007 | -0.037 | -0.129 | -0.039 | 0.238 | 0.126 | 0.162 | 0.036 | 0.095 | -0.158 | -0.151 | 0.019 | 0.021 | -0.112 | -0.054
ARL3 (UniProt P36405) | 0.021 | -0.008 | -0.01 | -0.012 | -0.025 | -0.025 | -0.033 | -0.035 | -0.022 | 0.022 | 0 | -0.017 | -0.006 | -0.062 | -0.076 | -0.007 | -0.018 | 0.047 | -0.03 | 0.031
AP2B1 isoform 2 (UniProt P63010) | 0.057 | -0.003 | 0.017 | 0.001 | 0.022 | 0.005 | 0.043 | -0.011 | 0.027 | 0.005 | 0.08 | 0.022 | 0.036 | -0.019 | -0.062 | 0.012 | 0.01 | 0.01 | 0.049 | 0.015
AGPAT5 (UniProt Q9NUQ2) | 0.016 | 0.08 | -0.085 | -0.075 | -0.021 | 0.011 | 0.012 | 0.083 | -0.011 | -0.019 | -0.043 | -0.153 | 0 | -0.044 | 0.113 | -0.111 | 0.018 | 0.071 | 0.119 | 0.062
ARPP19 (UniProt P56211) | -0.002 | 0.01 | 0.032 | -0.047 | -0.015 | -0.089 | -0.05 | -0.056 | -0.016 | 0.002 | 0.294 (active) | 0.033 | -0.016 | 0.002 | -0.061 | -0.184 | -0.007 | 0.075 | -0.01 | -0.073
ACACB (UniProt O00763) | -0.166 | -0.383 | 0.033 | 0.087 | -0.083 | 0.016 | 0.291 | 0.228 | 0.089 | -0.137 | -0.019 | 0.258 | 0.132 | -0.042 | -0.168 | 0.039 | -0.02 | -0.371 | 0.068 | 0.038
BLOC1S3 (UniProt Q6QNY0) | 0.049 | 0.034 | 0.015 | -0.064 | -0.05 | -0.044 | -0.047 | -0.031 | -0.035 | 0.028 | -0.013 | -0.066 | -0.014 | -0.149 | 0.005 | -0.018 | 0.048 | 0.058 | -0.007 | 0.126
